Assay results: the supplement of paper PMC10981050
Where “and” joins values, the source holds several entries; their conditions need not be identical. Equal values may be shown once. Where a name gives a salt, the structure may show the parent alone.

Tests used:
Assay in all cases: cell viability relative to vehicle control; higher = less cytotoxic
Details in all cases: 10 µM
[1] = test system: K562
Method in brief: (§1)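 After removal of identity-inconsistent compounds, the Selleck bioactive, kinase and epigenetic probe libraries were screened on CRISPR-edited mutant clones and isogenic wild-type clones of four leukaemia lines. Plates were 384-well, each well holding 2000 cells in 50 µL medium and receiving a single 10 µM acoustically dispensed dose. CellTiter-Glo luminescence was read 48 h later, after the supernatant was taken off. Genedata Screener was used to express viability as percent of the on-plate vehicle control.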

[2] = test system: MARIMO
Method in brief: as §1

[3] = test system: MOLM14
Method in brief: as §1

[4] = test system: OCI-AML2
Method in brief: as §1

| Structure (SMILES) | cell viability ([1]; SRSF2 genotype: SRSF2 P95H/wt) | cell viability ([1]; SRSF2 genotype: SRSF2 wt/wt) | cell viability ([2]; SRSF2 genotype: SRSF2 P95H/wt) | cell viability ([2]; SRSF2 genotype: SRSF2 wt/wt) | cell viability ([3]; SRSF2 genotype: SRSF2 P95H/wt) | cell viability ([3]; SRSF2 genotype: SRSF2 wt/wt) | cell viability ([4]; SRSF2 genotype: P95H/wt) | cell viability ([4]; SRSF2 genotype: wt/wt) |
| --- | --- | --- | --- | --- | --- | --- | --- | --- |
| CCN1C[C@]2(COC)CC[C@H](OC)[C@]34C1[C@H](C[C@H]23)[C@@]1(O)C[C@H](OC)[C@H]2C[C@@H]4[C@@H]1[C@H]2O [Talatisamine] | 110% and 104% | 108% | 104% | 108% | 105% | 106% | 101% | 107% |
| O=C(O)CNC(=O)c1c(O)c2ccccc2n(Cc2ccccc2)c1=O | 95.1% and 95.2% | 101% | 94.3% | 100% | 99.8% | 101% | 103% | 96.5% |
| O=C(CBr)N1CC([N+](=O)[O-])([N+](=O)[O-])C1 | 86.2% and 82.7% | 81.4% | 85.5% | 101% | 88.6% | 88.7% | 94.3% | 114% |
| N[C@@H]1C[C@H]1c1ccccc1 [Tranylcypromine (2-PCPA) HCl] | 109% and 112% | 115% | 98% | 107% | 97.7% | 97.5% | 94.1% | 85% |
| CC(=O)OC(C)(C)/C=C/C(=O)[C@](C)(O)[C@H]1[C@H](O)C[C@@]2(C)[C@@H]3CC=C4[C@H](C[C@H](O)C(=O)C4(C)C)[C@]3(C)C(=O)C[C@]12C [Cucurbitacin B] | 19.7% and 26.4% | 28.1% | 8.8% | 16.8% | 0.7% | 0.57% | 0.29% | 3.38% |
| ClC(Cl)=C(c1ccc(Cl)cc1)c1ccc(Cl)cc1 | 103% and 96.8% | 106% | 89.6% | 99.1% | 96.8% | 105% | 100% | 108% |
| Cc1ccccc1-n1c(CF)nc2ccc(N)cc2c1=O [Afloqualone] | 88.1% and 90.6% | 86.5% | 84.5% | 95.7% | 93.2% | 96.2% | 110% | 94.4% |
| CC[C@H]1[C@@H]2C[C@H]3[C@@H]4N(C)c5ccccc5[C@]45C[C@@H]([C@@H]2[C@H]5O)N3[C@@H]1O [Ajmaline] | 95.7% and 94% | 98.5% | 90.6% | 96.2% | 94.6% | 98.4% | 93.9% | 97.9% |
| O=P1(N(CCCl)CCCl)NCCCO1 (stereo not drawn) [Cyclophosphamide monohydrate] | 105% and 103% | 108% | 94.6% | 106% | 99.2% | 102% | 100% | 106% |
| CC[C@@H]1CN2CC[C@@]3(C(=O)Nc4ccccc43)[C@@H]2C[C@@H]1/C(=C\OC)C(=O)OC [Corynoxine] | 95.5% and 98.3% | 97.9% | 75.2% | 69.5% | 77.1% | 82.5% | 92.9% | 79.2% |
| O=c1[nH]c2ccccc2n1CCCN1CCC(n2c(=O)[nH]c3cc(Cl)ccc32)CC1 [Domperidone (Motilium)] | 78.9% and 85.9% | 79.7% | 77.9% | 87.4% | 92.4% | 91.8% | 78.8% | 85.7% |
| CC1CCC2N(C1)CC1C3CC4C(CC(=O)C5CC(O)CCC54C)C3CCC1C2(C)O (stereo not drawn) [Peiminine] | 92.5% and 90.8% | 86.1% | 107% | 109% | 87% | 75.6% | 46.2% | 58.8% |
| CCCCCCC(=O)O[C@H]1CC[C@H]2[C@@H]3CCC4=CC(=O)CC[C@]4(C)[C@H]3CC[C@]12C [Testosterone Enanthate] | 91.4% and 86% | 88.5% | 66.5% | 61.8% | 50.1% | 20.5% | 23.7% | 25.8% |
| CNCC(O)c1ccc(O)cc1 (stereo not drawn) [Synephrine HCl] | 102% and 114% | 108% | 110% | 99.8% | 104% | 111% | 108% | 101% |
| CCN1CC2(OC(=O)c3ccccc3NC(C)=O)CCC(OC)C34C1C(CC23)C1(O)CC(OC)C2CC4C1(O)C2OC (stereo not drawn) [Lappaconitine] | 99.3% and 109% | 100% | 108% | 103% | 103% | 105% | 111% | 91.9% |
| C/C=C\c1cc(OC)c(OC)cc1OC [Beta-Asarone] | 106% and 104% | 104% | 98% | 102% | 104% | 104% | 104% | 105% |
| O=C(NCC1CCOCC1)c1cnc(Nc2ccc(Cl)cc2Cl)nc1C(F)(F)F | 95% and 97.7% | 98% | 93.5% | 104% | 103% | 104% | 98.5% | 102% |
| CCCC[N+]1(C)[C@@H]2CC(OC(=O)[C@H](CO)c3ccccc3)C[C@H]1[C@@H]1O[C@@H]12 (stereo partly drawn) [Butylscopolamine bromide (Scopolamine butylb] | 108% and 95.5% | 97.8% | 102% | 110% | 97.5% | 103% | 94.3% | 105% |
| CC(O)(CS(=O)(=O)c1ccc(F)cc1)C(=O)Nc1ccc(C#N)c(C(F)(F)F)c1 (stereo not drawn) [Bicalutamide (Casodex)] | 95.5% and 101% | 106% | 95.4% | 102% | 98.7% | 98.8% | 93.8% | 91.8% |
| COC(=O)Nc1nc2ccccc2[nH]1 [Carbendazim] | 35% and 44.4% | 51.9% | 36.2% | 31.8% | 58.5% | 49% | 60.5% | 52.2% |
| COC1CC(OC2CCC3(C)C4CCC5(C)C(C6=CC(=O)OC6)CCC5(O)C4CCC3(O)C2)OC(C)C1OC1OC(CO)C(O)C(O)C1O (stereo not drawn) [Periplocin] | 8.96% and 10.7% | 11.7% | 11.5% | 4.97% | 3.28% | 0.9% | 1.16% | 4.41% |

| Structure (SMILES) | cell viability ([1]; SRSF2 genotype: SRSF2 P95H/wt) | cell viability ([1]; SRSF2 genotype: SRSF2 wt/wt) | cell viability ([2]; SRSF2 genotype: SRSF2 P95H/wt) | cell viability ([2]; SRSF2 genotype: SRSF2 wt/wt) | cell viability ([3]; SRSF2 genotype: SRSF2 P95H/wt) | cell viability ([3]; SRSF2 genotype: SRSF2 wt/wt) | cell viability ([4]; SRSF2 genotype: P95H/wt) | cell viability ([4]; SRSF2 genotype: wt/wt) |
| --- | --- | --- | --- | --- | --- | --- | --- | --- |
| C=CCCCCCCCCC(=O)O[C@H]1CC[C@H]2[C@@H]3CCC4=CC(=O)C=C[C@]4(C)[C@H]3CC[C@]12C [Boldenone Undecylenate] | 100% and 92.8% | 95.7% | 86% | 89.2% | 57.4% | 26.7% | 38.1% | 36.7% |
| C[C@H]1CCCC(=O)CCC/C=C/c2cc(O)cc(O)c2C(=O)O1 [Zearalenone] | 101% and 93.8% | 99.5% | 82.7% | 88.8% | 79.2% | 99% | 88.7% | 97.7% |
| CC(C)(C)c1cc(C=C(C#N)C#N)cc(Br)c1O | 84.3% and 86.2% | 78% | 94.2% | 99.3% | 93.5% | 100% | 80.5% | 89.6% |
| Cc1c(N[C@@H](c2nnc(-c3ccc(C#N)cc3)o2)[C@H](C)O)ccc(C#N)c1Cl | 87.6% and 86.2% | 100% | 88.4% | 96.5% | 88.9% | 100% | 100% | 102% |
| CN1CCC(c2c[nH]c3ccc(O)cc23)CC1 | 107% and 100% | 102% | 101% | 104% | 103% | 102% | 91.8% | 105% |
| CCCCCCC[n+]1ccc(-c2cc[n+](CCCCCCC)cc2)cc1 [DHBP dibromide] | 51.7% and 49.9% | 56.3% | 71% | 76.1% | 53.9% | 76.4% | 51.8% | 52.4% |
| CC(C)c1cc2c(c(O)c1O)[C@@]1(C(=O)O)CCCC(C)(C)[C@@H]1CC2 [Carnosic acid] | 70.2% and 83.7% | 86.6% | 41.8% | 5.17% | 43.8% | 41.1% | 33.2% | 27.1% |
| Cn1cc(C2=C(c3cn(C4CCN(Cc5ccccn5)CC4)c4ccccc34)C(=O)NC2=O)c2ccccc21 | 91.5% and 86.9% | 91.3% | 93% | 101% | 76.9% | 91.3% | 110% | 111% |
| C[C@]12CC[C@H](O)C[C@@H]1CC[C@@H]1[C@@H]2CC[C@]2(C)C(=O)CC[C@@H]12 | 94.7% and 104% | 104% | 98.9% | 108% | 98.5% | 107% | 106% | 97.3% |
| Cc1cc2c(C(C)C)c(O)c(O)c(C=O)c2c(O)c1-c1c(C)cc2c(C(C)C)c(O)c(O)c(C=O)c2c1O | 2.58% and 2.65% | 13.3% | 11.7% | 15.4% | 0.51% | 1.24% | 0.59% | 1.12% |
| CC1=C[C@@H]2C(=O)[C@]3(C=C(C)[C@H](O)[C@@]3(O)[C@@H]1O)[C@H](C)C[C@@H]1[C@H]2C1(C)C [20-Deoxyingenol] | 79.4% and 65.6% | 65.1% | 76.2% | 100% | 39.8% | 14.8% | 18.2% | 52% |
| Cc1cc(C(C#N)c2ccc(Cl)cc2)c(Cl)cc1NC(=O)c1cc(I)cc(I)c1O (stereo not drawn) [Closantel] | 95% and 92.2% | 92.3% | 102% | 108% | 99% | 100% | 92.4% | 110% |
| Cc1cccc(C(C)c2c[nH]cn2)c1C (stereo not drawn) [Medetomidine HCl] | 97.2% and 99.8% | 95.1% | 95.1% | 107% | 101% | 102% | 97% | 113% |
| C[C@]12CCC(=O)C[C@@H]1CC[C@@H]1[C@@H]2CC[C@]2(C)[C@@H](O)CC[C@@H]12 [Dihydrotestosterone (DHT)] | 97% and 97.8% | 97.7% | 95.3% | 109% | 93.9% | 102% | 96.5% | 101% |
| CN(C)[C@@H]1C(=O)C(C(N)=O)=C(O)[C@@]2(O)C(=O)C3=C(O)c4c(O)cccc4[C@@](C)(O)[C@H]3[C@H](O)[C@@H]12 [Oxytetracycline dihydrate] | 98.3% and 102% | 101% | 104% | 100% | 97.6% | 103% | 103% | 92.6% |
| CC(=O)O[C@@]12CO[C@@H]1C[C@H](O)[C@@]1(C)C(=O)[C@H](O)C3=C(C)[C@@H](OC(=O)[C@H](O)[C@@H](NC(=O)c4ccccc4)c4ccccc4)C[C@@](O)([C@@H](OC(=O)c4ccccc4)[C@H]21)C3(C)C [10-deacetyl-paclitaxel] | 25.2% and 36.9% | 34.3% | 7.89% | 4.88% | 9.1% | 3.82% | 10.3% | 15.4% |
| O=Cc1ccccc1 [Benzoic aldehyde] | 98.9% and 98% | 95% | 86.4% | 91.5% | 93% | 92.4% | 85.4% | 88.3% |
| CCC(=O)O[C@H]1CC[C@H]2[C@@H]3CC[C@H]4CC(=O)[C@H](C)C[C@]4(C)[C@H]3CC[C@]12C [Drostanolone Propionate] | 85.6% and 88.6% | 79.2% | 72.7% | 44.8% | 77.4% | 83.8% | 63.7% | 57.3% |
| CCC(COC(=O)c1cc(OC)c(OC)c(OC)c1)(c1ccccc1)N(C)C (stereo not drawn) [Trimebutine] | 94.7% and 99.7% | 97.2% | 87.4% | 109% | 97.9% | 104% | 92.5% | 97.8% |
| CC(=O)O[C@H]1C[C@H](O[C@H]2[C@@H](O)C[C@H](O[C@H]3[C@@H](O)C[C@H](O[C@H]4CC[C@@]5(C)[C@H](CC[C@@H]6[C@@H]5C[C@@H](O)[C@]5(C)[C@@H](C7=CC(=O)OC7)CC[C@]65O)C4)O[C@@H]3C)O[C@@H]2C)O[C@H](C)[C@H]1O[C@@H]1O[C@H](CO)[C@@H](O)[C@H](O)[C@H]1O [Lanatoside C] | 10.1% and 11.2% | 12.5% | 14.9% | 5.1% | 4.2% | 0.9% | 0.9% | 3.5% |
